Assay results as given in PubChem BioAssay (Tox21).
Records with an inconclusive call do not appear. The source made the active and inactive calls. Unless noted, calls follow the shape of the dose curve; as a rule, active = well fitted curve in the direction sought with a large enough effect in the repeat runs; inconclusive = weak or mixed curves; inactive = no such curve, though single readings can be large; an effect the other way counts as inactive or inconclusive.

What was measured:
[1] = qHTS assay to identify small molecule agonists of the vitamin D receptor (VDR) signaling pathway - cell viability counter screen (AID 743224); also: series mostly up to about 63 µM; % is scaled to controls: 0 for no effect and ±100 for the full control effect; nearly all actives have a fitted effect of over 50% in size
Method in brief: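 Compounds were pin-transferred onto VDR-bla cells plated 4 h earlier; following 16 h incubation at 37C, cell viability was quantified by CellTiter-Glo luminescence after 30 min at room temperature.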

[2] = qHTS assay to identify small molecule antagonists of the vitamin D receptor (VDR) signaling pathway - cell viability counter screen (AID 743225); also: % is scaled to controls: 0 for no effect and ±100 for the full control effect; nearly all actives have a fitted effect of over 50% in size
Method in brief: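 Cells (VDR-UAS-bla HEK 293T) are plated, rested 4 h at 37C, dosed with compound and 3 nM final 1-alpha,25-dihydroxy vitamin D3, and incubated 16 h. Viability is taken from CellTiter-Glo luminescence in the reporter wells.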

[3] = qHTS assay to identify small molecule agonists of the NFkB signaling pathway - cell viability counter screen (AID 1159515; calls by dose curve; also: series mostly up to about 61 µM; % is scaled to controls: 0 for no effect and ±100 for the full control effect; nearly all actives have a fitted effect of over 55% in size)
Method in brief: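 Parallel cytotoxicity counter screen in ME-180 cells carrying an NFkB-response-element beta-lactamase reporter, 2,000 cells/well. Compound exposure lasted 5 hr at 37 C, 5% CO2. Cell viability was quantified by CellTiter-Glo luminescence.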

[4] = qHTS assay to identify small molecule agonists of the endoplasmic reticulum stress response signaling pathway (AID 1159516; active = well fitted activation curve with a large enough effect in the signal ratio in the repeat runs, not every such curve was filed as active; the % refers to the signal ratio; also: % is scaled to controls: 0 for no effect and ±100 for the full control effect)
Method in brief: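 Using a HeLa line with an ESRE-driven beta-lactamase gene, agonist activity was measured by FRET substrate fluorescence (460 and 530 nm emission) after cells were treated with compounds for 5 hr at 37 C and 5% CO2.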

[5] = qHTS assay to identify small molecule agonists of the endoplasmic reticulum stress response signaling pathway - cell viability counter screen (AID 1159517; calls by dose curve;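 also: HeLa cells carrying an ER stress response element beta-lactamase reporter; series mostly up to about 61 µM; % is scaled to controls: 0 for no effect and ±100 for the full control effect; nearly all actives have a fitted effect of over 50% in size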)
Method in brief: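 ESRE-bla HeLa cells (1,500/well) were plated overnight at 37 C and exposed to compounds for 5 hr. After the 2 hr beta-lactamase substrate read, CellTiter-Glo went into the same wells, and luminescence was read after 30 min at room temperature.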

[6] = qHTS assay to identify small molecule antagonists of the retinoid-related orphan receptor gamma (ROR-gamma) signaling pathway - cell viability counter screen (AID 1159520); also: % is scaled to controls: 0 for no effect and ±100 for the full control effect; nearly all actives have a fitted effect of over 50% in size
Method in brief: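 Cytotoxicity was read from cellular ATP (CellTiter-Glo luminescence) after 16 hr at 37 C with 1 uM doxycycline induction. The inducer was added 2 hr after compound transfer to Tet-on ROR gamma CHO cells.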

[7] = qHTS assay to identify small molecule agonists of the AP-1 signaling pathway - cell viability counter screen (AID 1159525; calls by dose curve; also: nearly all actives have a fitted effect of over 55% in size)
Method in brief: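 Intracellular ATP by Cell Titer Glo luminescence (30 min, RT) in the same ME-180 AP-1-bla wells after the 5 h compound exposure at 37 °C. Normalised to tetra n-octyl ammonium bromide and DMSO controls.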

[8] = qHTS assay to identify small molecule agonists of the AP-1 signaling pathway (AID 1159526; calls by dose curve; also: % is scaled to controls: 0 for no effect and ±100 for the full control effect)
[9] = molecular target: Retinoic acid receptor RXR-alpha (Homo sapiens) (UniProt P19793); experiment: qHTS assay to identify small molecule agonists of the RXR signaling pathway (AID 1159527; calls by dose curve; also: nearly all actives have a fitted effect of over 35% in size; also: potency is read from the fitted curve at half-maximal effect)
Chain of Retinoic acid receptor RXR-alpha (Homo sapiens) (P19793 whole entry, looked up): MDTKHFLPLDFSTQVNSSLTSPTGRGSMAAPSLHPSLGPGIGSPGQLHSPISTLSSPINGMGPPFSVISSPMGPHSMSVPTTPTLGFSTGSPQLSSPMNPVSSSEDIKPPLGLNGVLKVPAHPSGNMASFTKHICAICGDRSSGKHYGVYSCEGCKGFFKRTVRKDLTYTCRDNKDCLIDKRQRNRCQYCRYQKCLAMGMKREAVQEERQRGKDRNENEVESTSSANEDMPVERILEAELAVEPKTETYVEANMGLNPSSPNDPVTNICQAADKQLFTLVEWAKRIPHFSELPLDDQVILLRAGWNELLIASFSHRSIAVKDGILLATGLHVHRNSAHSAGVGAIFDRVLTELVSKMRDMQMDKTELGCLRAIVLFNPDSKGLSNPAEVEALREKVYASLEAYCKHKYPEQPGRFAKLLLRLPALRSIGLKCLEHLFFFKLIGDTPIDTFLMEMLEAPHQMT
Method in brief: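 qHTS of the Tox21 10K library in GeneBLAzer RXR-alpha HEK 293T cells carrying a beta-lactamase reporter […]; 16 hr treatment, 9-cis retinoic acid as agonist control, FRET read-out.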

[10] = qHTS assay to identify small molecule agonists of the RXR signaling pathway - cell viability counter screen (AID 1159529)
Method in brief: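 Cell viability is measured by CellTiter-Glo luminescence, 30 min at room temperature, in wells already read for beta-lactamase. Engineered HEK 293T cells (RXR-alpha-UAS-bla) are dosed 16 hr at 37 C. Tetraoctyl ammonium bromide serves as positive control.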

[11] = qHTS assay to identify small molecule antagonists of the retinoid acid receptor (RAR) signaling pathway - cell viability counter screen (AID 1159551); also: % is scaled to controls: 0 for no effect and ±100 for the full control effect; nearly all actives have a fitted effect of over 35% in size
Method in brief: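 ATP-based viability, C3RL4 cells, 6 h at 37 C with 1 uM final retinol co-added after compound; luminescence read 30 min post CellTiter-Glo, RT.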

[12] = molecular target: Nuclear receptor ROR-gamma (Homo sapiens) (UniProt P51449); experiment: qHTS assay to identify small molecule antagonists of the retinoid-related orphan receptor gamma (ROR-gamma) signaling pathway (AID 1159521)
Method in brief: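 RORγ antagonism is scored from reduced reporter luminescence in Tet-on CHO cells. Induction used 1 uM final doxycycline hyclate for 16 h at 37 C, following a 2 h compound exposure.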

[13] = qHTS assay to identify small molecule agonists of the retinoic acid receptor (RAR) signaling pathway (AID 1159553); also: % is scaled to controls: 0 for no effect and ±100 for the full control effect
Method in brief: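 Quantitative high-throughput format: the Tox21 10K library was tested on C3RL4 RARE-luciferase cells for 6 hr at 37 C and 5% CO2, with luminescence measured after a 30 min room-temperature reagent step.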

[14] = qHTS assay to identify small molecule antagonists of the estrogen related receptor (ERR) signaling pathway - cell viability counter screen (AID 1224818);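 also: series mostly up to about 46 µM; viability measured after 17.5 h of compound exposure; % is scaled to controls: 0 for no effect and ±100 for the full control effect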
Method in brief: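 Quantitative high-throughput viability counter screen in ERR cells. Compounds (DMSO) incubated 17.5 h at 37 C; read-out was CellTiter-Fluor fluorescence.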

[15] = qHTS assay to identify small molecule antagonists of the estrogen related receptor signaling pathway with the pleiotropic PPARgamma coactivator (PGC) cell viability counter screen (AID 1224822)
Method in brief: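 Cytotoxicity in the PGC/ERR cell line is assessed with CellTiter-Fluor, read as fluorescence intensity 30 min after reagent addition, following 17.5 h compound treatment at 37 C.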

CCCCCCCCCCOc1cc2c(=O)c(C(=O)OCC)c[nH]c2cc1OCC
inactive: activity change, negative = cytotoxicity [1] -0.151% [at 5.95 µM] | viability change, negative = cytotoxic [2] -0.675% [at 6.95 µM] | activity, negative = cytotoxic [3] 6.37% [at 6.95 µM] | activation [4] 2.24% [at 6.95 µM] | activity change, negative = cytotoxicity [5] -7.49% [at 6.95 µM] | activity, negative = cytotoxicity [6] 2.58% [at 8.39 µM] | viability change, negative = cytotoxic [7] 15.6% [at 6.97 µM] | activation [8] 9.42% [at 6.97 µM] | activation [9] -0.304% [at 6.98 µM] | activity change, negative = cytotoxicity [10] -0.18% [at 6.97 µM] | activity change, negative = cytotoxicity [11] 1.07% [at 8.39 µM]

CC1(C)[C@@H]2CC[C@@]1(C)[C@H](O)C2
inactive: outcome [1] | outcome [2] | outcome [3] | outcome [4] | outcome [5] | outcome [7] | outcome [8] | Potency [9] | Potency [10] | outcome [11]

CC(C)(CCC(=O)O)C(=O)O
inactive: outcome [1] | outcome [2] | outcome [3] | outcome [4] | outcome [5] | outcome [6] | outcome [7] | outcome [8] | Potency [9] | Potency [10] | outcome [11]

CC(C)(C)C(=O)Oc1ccc(S(=O)(=O)Nc2ccccc2C(=O)NCC(=O)O)cc1
inactive: outcome [1] | outcome [2] | outcome [3] | outcome [4] | outcome [5] | Potency [12] | outcome [7] | outcome [8] | Potency [9] | Potency [10] | outcome [11] | Potency [13] | outcome [14] | outcome [15]

Cc1cc(C)c(N=Nc2c(O)c(S(=O)(=O)O)cc3cc(S(=O)(=O)O)ccc23)cc1C
inactive: activity change, negative = cytotoxicity [1] -8.28% [at 5.95 µM] | viability change, negative = cytotoxic [2] 8.22% [at 6.95 µM] | activity, negative = cytotoxic [3] -2.06% [at 6.95 µM] | activation [4] -3.13% [at 6.95 µM] | activity change, negative = cytotoxicity [5] 9.59% [at 6.95 µM] | activity, negative = cytotoxicity [6] -7.94% [at 8.39 µM] | viability change, negative = cytotoxic [7] -9.8% [at 6.97 µM] | activation [8] 6% [at 6.97 µM] | activation [9] 2.6% [at 6.98 µM] | activity change, negative = cytotoxicity [10] -2.64% [at 6.97 µM] | activity change, negative = cytotoxicity [11] 0.446% [at 8.39 µM]

CC(CO)(CO)[N+](=O)[O-]
inactive: outcome [1] | outcome [2] | outcome [3] | outcome [4] | outcome [5] | Potency [12] | outcome [7] | outcome [8] | Potency [9] | Potency [10] | outcome [11]

NO
active: Potency [9] 44.5 µM
inactive: outcome [1] | outcome [2] | outcome [3] | outcome [4] | outcome [5] | outcome [6] | outcome [7] | outcome [8] | Potency [10] | outcome [11] | Potency [13] | outcome [14] | outcome [15]

CC1=CC(=O)[C@H]2C[C@@H]1C2(C)C
inactive: outcome [2] | outcome [3] | outcome [4] | outcome [5] | Potency [12] | outcome [7] | outcome [8] | Potency [9] | Potency [10] | outcome [11]

CCCCS(=O)(=O)N[C@@H](Cc1ccc(OCCCCC2CCNCC2)cc1)C(=O)O
inactive: outcome [1] | outcome [2] | outcome [3] | outcome [4] | outcome [5] | outcome [6] | outcome [7] | outcome [8] | Potency [9] | Potency [10] | outcome [11] | Potency [13]

C=CCCCCCCCCC(=O)OCC
inactive: outcome [1] | outcome [2] | outcome [3] | outcome [4] | outcome [5] | outcome [6] | outcome [7] | outcome [8] | Potency [10] | outcome [11]

CCCC(=O)O[C@]1(C(=O)CC)CC[C@H]2[C@@H]3CCC4=CC(=O)CC[C@]4(C)[C@H]3[C@@H](O)C[C@@]21C
inactive: outcome [1] | outcome [2] | outcome [3] | outcome [4] | outcome [5] | outcome [6] | outcome [7] | outcome [8] | Potency [9] | Potency [10] | outcome [11]
